# Results as given in PubChem BioAssay.
# Unmarked numbers belong to inactive results. No rule for the calls is given here.
# Tested on: Aerobactin synthetase IucA (Klebsiella pneumoniae hvKP1)
# Assay: Biochemical IucA enzyme inhibition primary screen of the Spectrum library (AID 1346200);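 also: 100% = wells without compound and 0% = wells lacking enzyme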
# Conditions: malachite green pyrophosphate, A620, at 8 µM, stronger effect = lower value
row,SMILES,activity remaining
1,O=c1cc(-c2ccc(O)cc2)oc2cc(O)ccc12,102%
2,CC(C)=CCC1=C(O)c2ccccc2C(=O)C1=O,119%
3,O=C1CC[C@]23/C=C/C(=O)NCCCCNCCCNC(=O)/C=C/c4ccc(c2c4)O[C@@H]3C1,117%
4,CC(=O)Oc1cccc(O)c1,114%
5,O=c1cc(-c2ccc(O)c(O)c2)oc2ccccc12,88.4%
6,COc1ccc([C@@H]2CC(=O)c3c(O)cc(O)cc3O2)cc1O,115%
7,COc1ccc(-c2coc3cc(OC)cc(OC)c3c2=O)cc1,103%
8,O=c1cc(-c2ccccc2O)oc2cc(O)ccc12,100%
9,COC(=O)C[C@@H]1C2(C)C(=O)[C@@H](CC3=C4C=C(OC)O[C@@H](c5ccoc5)[C@]4(C)CCC32)[C@H](O)C1(C)C (stereo not given in full),93.6%
10,Oc1c(Br)cc(Br)c2cccnc12,113%
11,CC(=O)OC/C=C(C)/C=C/C=C(C)/C=C/C1=C(C)CCCC1(C)C,92.2%
12,Nc1ccc(S(=O)(=O)c2ccc(N)cc2)cc1,109%
13,CC(C)(Oc1ccc(CCNC(=O)c2ccc(Cl)cc2)cc1)C(=O)O,96.6%
14,CC(=O)[C@H]1CCC2C3CC=C4C[C@@H](O)CC[C@]4(C)C3CC[C@@]21C (stereo not given in full),99.4%
15,COc1cc2c(cc1OC)C1Cc3ccc(OC)c(OC)c3CN1CC2 (stereo not given),118%
16,C[C@H]1O[C@H](O[C@H]2[C@H](O)[C@@H](O)[C@@H](O[C@H]3[C@H](O)[C@@H](O)C(O)O[C@@H]3CO)O[C@@H]2CO)[C@H](O)[C@@H](O)[C@@H]1N[C@H]1C=C(CO)[C@@H](O)[C@H](O)[C@H]1O (stereo not given in full),107%
17,COc1ccc2c3c1O[C@H]1C[C@@H](O)C=C[C@@]31CCN(C)C2,103%
18,CC(C)CCCC(C)C1CCC2C3CC(=O)[C@H]4C[C@@H](O)CC[C@]4(C)C3CC[C@]12C (stereo not given in full),121%
19,CCCc1c(OCCCCc2nn[nH]n2)ccc(C(C)=O)c1O,112%
20,C[C@]12C=CC(=O)C=C1CCC1C2[C@@H](O)C[C@@]2(C)C1CC[C@]2(O)C(=O)CO (stereo not given in full),119%

row,SMILES,activity remaining
1,COC(=O)Nc1nc2ccc(C(=O)c3ccccc3)cc2[nH]1,104%
2,CC[C@@]1(O)C(=O)OCc2c1cc1n(c2=O)Cc2cc3cc(O)ccc3nc2-1,117%
3,CCC(c1ccc(O)cc1)C(CC)c1ccc(O)cc1 (stereo not given),121%
4,C[C@@H]1OC(O[C@H]2[C@H](OC(=O)[C@]34CCC(C)(C)CC3C3=CCC5[C@@]6(C)CC[C@H](OC7O[C@@H](C)[C@H](O[C@@H]8OC[C@@H](O)[C@H](O)[C@H]8O)[C@@H](O)[C@H]7O)C(C)(C)C6CC[C@@]5(C)[C@]3(C)CC4O)OC[C@H](O)[C@H]2O)[C@H](O)[C@H](O)[C@H]1O[C@@H]1O[C@H](CO)[C@@H](O)[C@H](O)[C@H]1O (stereo not given in full),99.8%
5,CCCCCCCC/C=C/CCCCCCCCOP(=O)([O-])OCC[N+](C)(C)C,96.1%
6,CN(C/C=C/C#CC(C)(C)C)Cc1cccc2ccccc12,114%
7,CN1C(C(=O)Nc2ccccn2)=C(O)c2sccc2S1(=O)=O,82.2%
8,O=c1oc2ccccc2cc1O,110%
9,CC(=O)NCCCS(=O)(=O)O,103%
10,Cc1cc(/C=C/c2ccc3cc(N(C)C)ccc3[n+]2C)c(C)n1-c1ccccc1,72.1%
11,O=C1c2ccc(O)c(O)c2C(=O)c2c(O)ccc(O)c21,125%
12,CC(=O)OCC(=O)[C@@]1(O)CCC2C3C[C@H](C)C4=CC(=O)C=CC4(C)C3[C@@H](O)CC21C (stereo not given in full),93.6%
13,CC(=O)NCc1c(I)c(NC(C)=O)c(I)c(C(=O)O)c1I,98.7%
14,CN[C@H]1C[C@@H](N)[C@H](O)[C@@H](O[C@@H]2O[C@H](CO)[C@@H]3OC4(O[C@@H]3[C@@H]2O)O[C@H](C(N)CO)[C@H](O)[C@H](O)[C@H]4O)[C@@H]1O (stereo not given in full),122%
15,CC(=O)Oc1ccc(-c2cc(=O)c3c(OC(C)=O)cc(OC(C)=O)cc3o2)cc1,122%
16,CN(C)CCc1c[nH]c2ccc(Cn3cncn3)cc12,102%
17,C#CCCCCCCCCCCCc1ccco1,113%
18,CCN1CCN(C(=O)NC(C(=O)N[C@@H]2C(=O)N3[C@@H]2SC(C)(C)[C@@H]3C(=O)O)c2ccccc2)C(=O)C1=O (stereo not given in full),104%
19,Cc1cc(C2CCCCC2)n(O)c(=O)c1,95.7%
20,COc1c(C)c2c(c(O)c1C/C=C(\C)CCC(=O)O)C(=O)OC2,98.9%
